Of roughly 7,900 targets only a part is listed; those with a hit were picked by preference. About 0.6% of all pairs of compound and target were hits.
compound: c1cn2cc(-c3ccc4cn[nH]c4c3)nc(Nc3ccc(N4CCOCC4)cc3)c2n1 [entospletinib]; experiment: log2 fold change, soluble protein after heating vs DMSO (PISA); higher = thermal stabilisation; K562 cells, 10 uM, 30 min; active = over 0.2 and 3.5 SD of the protein, either way, in both replicates (recomputed)
Summary of the method: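 Values are thermal stability changes relative to control samples and are taken from duplicates. They are stated as log2 fold changes. Before quantification by TMTpro 16plex LC-MS/MS with equalised channel sums, K562 cells at 2×10^6 cells/mL were treated with 10 μM compound for 30 min, heated in aliquots for 3 min across 48°C-58°C, pooled, extracted in PBS with 0.5% NP-40 at 4°C, and centrifuged at 21,000xg for 90 min to give the soluble supernatant.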

Chain of UniProt Q01085 (Q01085 whole entry, looked up): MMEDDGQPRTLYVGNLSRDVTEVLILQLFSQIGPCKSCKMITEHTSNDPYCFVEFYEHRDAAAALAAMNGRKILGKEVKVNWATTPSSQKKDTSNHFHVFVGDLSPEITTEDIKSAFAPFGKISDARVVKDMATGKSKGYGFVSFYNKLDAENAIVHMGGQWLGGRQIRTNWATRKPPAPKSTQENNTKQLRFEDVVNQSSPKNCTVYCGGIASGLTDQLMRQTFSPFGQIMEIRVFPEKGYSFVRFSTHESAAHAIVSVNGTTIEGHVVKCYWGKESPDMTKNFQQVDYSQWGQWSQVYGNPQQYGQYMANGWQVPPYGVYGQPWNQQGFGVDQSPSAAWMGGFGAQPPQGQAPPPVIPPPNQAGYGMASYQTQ
Chain of UniProt P12931 (P12931 whole entry, looked up): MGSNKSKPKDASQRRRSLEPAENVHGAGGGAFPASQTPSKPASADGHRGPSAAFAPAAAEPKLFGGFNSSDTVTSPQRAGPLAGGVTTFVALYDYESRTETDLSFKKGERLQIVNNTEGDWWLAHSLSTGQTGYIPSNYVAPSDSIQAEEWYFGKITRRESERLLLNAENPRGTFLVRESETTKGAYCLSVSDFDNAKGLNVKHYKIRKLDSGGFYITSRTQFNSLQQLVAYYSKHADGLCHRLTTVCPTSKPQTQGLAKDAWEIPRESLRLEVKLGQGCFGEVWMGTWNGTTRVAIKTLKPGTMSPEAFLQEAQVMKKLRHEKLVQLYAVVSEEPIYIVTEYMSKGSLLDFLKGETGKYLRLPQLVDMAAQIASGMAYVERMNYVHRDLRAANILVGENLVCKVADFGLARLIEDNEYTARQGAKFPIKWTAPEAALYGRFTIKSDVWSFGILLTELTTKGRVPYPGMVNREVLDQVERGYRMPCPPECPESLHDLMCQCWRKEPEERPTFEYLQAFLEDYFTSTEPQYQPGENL
Chain of UniProt Q16594 (Q16594 whole entry, looked up): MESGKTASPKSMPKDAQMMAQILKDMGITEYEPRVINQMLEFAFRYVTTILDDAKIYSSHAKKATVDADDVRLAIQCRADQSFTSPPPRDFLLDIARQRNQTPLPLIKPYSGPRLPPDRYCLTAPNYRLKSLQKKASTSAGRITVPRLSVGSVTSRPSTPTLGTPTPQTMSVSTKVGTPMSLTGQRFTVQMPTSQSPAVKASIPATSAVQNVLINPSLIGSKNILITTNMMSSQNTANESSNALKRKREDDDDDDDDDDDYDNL
Chain of UniProt O75494 (O75494 whole entry, looked up): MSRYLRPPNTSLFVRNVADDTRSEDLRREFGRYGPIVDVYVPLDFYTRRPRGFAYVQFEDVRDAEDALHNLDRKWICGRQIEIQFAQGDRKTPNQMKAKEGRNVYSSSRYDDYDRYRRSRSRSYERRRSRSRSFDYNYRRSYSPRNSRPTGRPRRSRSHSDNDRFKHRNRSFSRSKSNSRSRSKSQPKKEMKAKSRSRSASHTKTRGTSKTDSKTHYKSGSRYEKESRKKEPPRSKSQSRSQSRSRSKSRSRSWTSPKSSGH
Chain of UniProt Q86VD7 (Q86VD7 whole entry, looked up): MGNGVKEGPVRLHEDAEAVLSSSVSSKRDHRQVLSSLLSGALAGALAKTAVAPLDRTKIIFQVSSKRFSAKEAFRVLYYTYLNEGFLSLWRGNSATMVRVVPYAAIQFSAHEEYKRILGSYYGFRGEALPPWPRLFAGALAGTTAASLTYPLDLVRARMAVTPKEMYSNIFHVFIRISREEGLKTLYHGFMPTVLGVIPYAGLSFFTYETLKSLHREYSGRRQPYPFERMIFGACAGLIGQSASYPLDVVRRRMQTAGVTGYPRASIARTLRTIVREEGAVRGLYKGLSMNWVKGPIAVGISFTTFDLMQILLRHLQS
Chain of UniProt Q92609 (Q92609 whole entry, looked up): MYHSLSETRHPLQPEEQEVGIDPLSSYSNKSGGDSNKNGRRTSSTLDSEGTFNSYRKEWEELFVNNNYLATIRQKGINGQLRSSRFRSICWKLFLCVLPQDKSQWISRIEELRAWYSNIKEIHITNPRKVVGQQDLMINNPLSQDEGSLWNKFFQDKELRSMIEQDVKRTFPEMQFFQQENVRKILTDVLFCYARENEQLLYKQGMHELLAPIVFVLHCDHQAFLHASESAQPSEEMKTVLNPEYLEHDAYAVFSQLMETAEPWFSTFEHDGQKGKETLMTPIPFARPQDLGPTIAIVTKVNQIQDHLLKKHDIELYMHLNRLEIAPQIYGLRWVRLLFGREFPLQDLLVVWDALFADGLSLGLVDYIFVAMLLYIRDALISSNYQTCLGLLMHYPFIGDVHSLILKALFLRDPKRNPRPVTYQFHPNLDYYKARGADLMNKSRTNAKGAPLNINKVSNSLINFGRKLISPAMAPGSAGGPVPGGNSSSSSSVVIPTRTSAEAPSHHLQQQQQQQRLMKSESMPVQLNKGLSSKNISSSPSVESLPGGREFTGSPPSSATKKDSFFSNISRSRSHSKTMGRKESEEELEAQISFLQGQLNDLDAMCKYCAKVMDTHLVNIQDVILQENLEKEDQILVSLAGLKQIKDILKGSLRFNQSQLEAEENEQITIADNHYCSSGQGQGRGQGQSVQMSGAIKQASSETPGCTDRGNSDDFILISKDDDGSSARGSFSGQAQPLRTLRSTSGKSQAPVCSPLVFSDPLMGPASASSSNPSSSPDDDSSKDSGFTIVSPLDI
Chain of UniProt Q07157 (Q07157 whole entry, looked up): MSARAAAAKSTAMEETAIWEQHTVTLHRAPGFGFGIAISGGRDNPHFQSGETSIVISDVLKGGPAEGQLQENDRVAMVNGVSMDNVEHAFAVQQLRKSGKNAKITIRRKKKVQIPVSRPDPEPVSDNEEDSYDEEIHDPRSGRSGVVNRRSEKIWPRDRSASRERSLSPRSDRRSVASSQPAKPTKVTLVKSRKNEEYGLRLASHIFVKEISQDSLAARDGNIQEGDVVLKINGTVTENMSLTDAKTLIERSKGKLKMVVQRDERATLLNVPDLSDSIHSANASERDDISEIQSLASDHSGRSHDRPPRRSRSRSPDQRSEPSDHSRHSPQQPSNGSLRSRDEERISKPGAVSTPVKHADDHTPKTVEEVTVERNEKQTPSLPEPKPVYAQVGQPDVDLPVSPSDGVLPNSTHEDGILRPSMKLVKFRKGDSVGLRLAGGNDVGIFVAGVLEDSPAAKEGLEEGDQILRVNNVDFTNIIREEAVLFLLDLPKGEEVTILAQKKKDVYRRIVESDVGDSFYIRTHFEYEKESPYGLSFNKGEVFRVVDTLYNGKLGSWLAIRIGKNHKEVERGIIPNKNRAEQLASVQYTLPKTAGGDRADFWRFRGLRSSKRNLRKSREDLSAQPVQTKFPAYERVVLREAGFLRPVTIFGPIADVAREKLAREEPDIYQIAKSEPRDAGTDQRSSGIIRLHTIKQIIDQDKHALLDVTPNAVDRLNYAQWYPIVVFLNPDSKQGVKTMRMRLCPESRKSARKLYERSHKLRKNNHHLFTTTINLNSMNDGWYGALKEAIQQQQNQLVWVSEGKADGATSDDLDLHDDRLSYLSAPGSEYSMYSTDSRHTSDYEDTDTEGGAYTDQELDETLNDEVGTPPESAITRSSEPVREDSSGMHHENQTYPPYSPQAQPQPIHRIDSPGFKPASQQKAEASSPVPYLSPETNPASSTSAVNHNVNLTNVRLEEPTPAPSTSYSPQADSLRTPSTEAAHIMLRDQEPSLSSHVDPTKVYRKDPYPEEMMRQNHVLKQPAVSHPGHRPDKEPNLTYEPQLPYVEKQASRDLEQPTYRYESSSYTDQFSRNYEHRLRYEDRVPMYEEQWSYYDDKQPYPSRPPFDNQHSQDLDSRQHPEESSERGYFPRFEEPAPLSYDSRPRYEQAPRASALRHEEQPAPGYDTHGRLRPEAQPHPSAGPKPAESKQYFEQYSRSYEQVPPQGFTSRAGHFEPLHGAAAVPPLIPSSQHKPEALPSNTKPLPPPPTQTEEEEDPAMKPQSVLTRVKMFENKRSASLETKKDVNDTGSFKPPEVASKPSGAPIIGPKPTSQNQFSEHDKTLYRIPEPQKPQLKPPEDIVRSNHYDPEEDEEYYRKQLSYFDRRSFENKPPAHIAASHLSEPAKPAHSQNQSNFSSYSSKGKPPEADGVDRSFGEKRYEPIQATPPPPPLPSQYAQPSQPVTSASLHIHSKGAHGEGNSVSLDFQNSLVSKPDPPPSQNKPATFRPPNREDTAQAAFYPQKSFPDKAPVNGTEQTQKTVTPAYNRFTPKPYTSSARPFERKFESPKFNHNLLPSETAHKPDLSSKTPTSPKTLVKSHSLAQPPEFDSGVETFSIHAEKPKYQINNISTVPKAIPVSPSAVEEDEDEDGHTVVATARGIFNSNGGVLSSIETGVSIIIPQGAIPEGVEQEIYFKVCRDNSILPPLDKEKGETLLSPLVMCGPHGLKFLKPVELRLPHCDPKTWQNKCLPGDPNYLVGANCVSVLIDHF
Chain of UniProt Q9BZD2 (Q9BZD2 whole entry, looked up): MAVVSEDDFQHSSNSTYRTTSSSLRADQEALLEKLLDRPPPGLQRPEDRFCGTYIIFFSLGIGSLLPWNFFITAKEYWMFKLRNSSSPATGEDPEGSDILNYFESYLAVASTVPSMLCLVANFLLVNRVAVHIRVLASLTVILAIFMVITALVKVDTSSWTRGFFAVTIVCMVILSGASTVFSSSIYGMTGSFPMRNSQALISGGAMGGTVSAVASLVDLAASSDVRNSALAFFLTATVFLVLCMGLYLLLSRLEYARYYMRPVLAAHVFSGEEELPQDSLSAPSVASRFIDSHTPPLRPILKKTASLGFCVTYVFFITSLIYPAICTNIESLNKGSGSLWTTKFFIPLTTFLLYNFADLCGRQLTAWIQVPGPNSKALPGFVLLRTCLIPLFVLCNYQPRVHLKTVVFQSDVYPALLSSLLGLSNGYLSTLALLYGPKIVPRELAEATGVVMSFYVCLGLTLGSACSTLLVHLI
Chain of UniProt O60493 (O60493 whole entry, looked up): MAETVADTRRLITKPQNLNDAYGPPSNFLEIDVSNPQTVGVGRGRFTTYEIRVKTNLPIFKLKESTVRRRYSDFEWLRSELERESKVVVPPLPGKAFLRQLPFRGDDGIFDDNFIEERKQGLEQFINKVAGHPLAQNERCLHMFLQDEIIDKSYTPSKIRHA

log2 fold change, inactive:
SMCHD1 (UniProt A6NHR9) 0.049
SRP72 (UniProt O76094) 0.052
TJP2 isoform 7 (UniProt Q9UDY2) 0.037
TAF9 (UniProt Q16594) -0.042
TAOK2 (UniProt Q9UL54) -0.038
SRSF7 (UniProt Q16629) 0.197
TM9SF2 (UniProt Q99805) 0.023
SURF1 (UniProt Q15526) 0.029
TBC1D10B (UniProt Q4KMP7) 0
SLK isoform 2 (UniProt Q9H2G2) -0.059
TENT5C (UniProt Q5VWP2) 0.019
SNX3 (UniProt O60493) 0.084
TBC1D5 isoform 2 (UniProt Q92609) -0.02
TELO2 (UniProt Q9Y4R8) 0.044
SP2 (UniProt Q02086) 0.07
SLC7A6 (UniProt Q92536) 0.031
SLC29A3 (UniProt Q9BZD2) 0.023
SRSF10 (UniProt O75494) 0.235
SORT1 (UniProt Q99523) 0.05
TIAL1 isoform 2 (UniProt Q01085) 0.003
SLC9A6 isoform 2 (UniProt Q92581) -0.004
TFAM (UniProt Q00059) 0.08
TCOF1 isoform 4 (UniProt Q13428) 0.001
TGFBRAP1 (UniProt Q8WUH2) 0.056
STEAP3 isoform 2 (UniProt Q658P3) -0.038
TLK2 isoform 2 (UniProt Q86UE8) 0.03
TACC2 (UniProt O95359) -0.009
TATDN2 (UniProt Q93075) -0.046
SUN1 isoform 9 (UniProt O94901) -0.064
SLC38A9 (UniProt Q8NBW4) 0.019
SLC25A42 (UniProt Q86VD7) 0.055
TJP1 (UniProt Q07157) 0.009
SRC isoform 2 (UniProt P12931) 0.02
SPR (UniProt P35270) 0.057
SSRP1 (UniProt Q08945) -0.027
